Measured values from PubChem BioAssay (NCATS).
Records with an inconclusive call do not appear. A call without a number means that no potency is given here. Active and inactive are the calls of the source. Calls follow the shape of the dose curve; as a rule, active = well fitted inhibition curve with a large enough effect; inconclusive = small, poorly fitted or top-dose-only effect; inactive = flat fitted curve, though single readings scatter.

Biological target: Luciferin 4-monooxygenase (Photinus pyralis) (UniProt P08659)
Sequence (P08659 whole entry, looked up): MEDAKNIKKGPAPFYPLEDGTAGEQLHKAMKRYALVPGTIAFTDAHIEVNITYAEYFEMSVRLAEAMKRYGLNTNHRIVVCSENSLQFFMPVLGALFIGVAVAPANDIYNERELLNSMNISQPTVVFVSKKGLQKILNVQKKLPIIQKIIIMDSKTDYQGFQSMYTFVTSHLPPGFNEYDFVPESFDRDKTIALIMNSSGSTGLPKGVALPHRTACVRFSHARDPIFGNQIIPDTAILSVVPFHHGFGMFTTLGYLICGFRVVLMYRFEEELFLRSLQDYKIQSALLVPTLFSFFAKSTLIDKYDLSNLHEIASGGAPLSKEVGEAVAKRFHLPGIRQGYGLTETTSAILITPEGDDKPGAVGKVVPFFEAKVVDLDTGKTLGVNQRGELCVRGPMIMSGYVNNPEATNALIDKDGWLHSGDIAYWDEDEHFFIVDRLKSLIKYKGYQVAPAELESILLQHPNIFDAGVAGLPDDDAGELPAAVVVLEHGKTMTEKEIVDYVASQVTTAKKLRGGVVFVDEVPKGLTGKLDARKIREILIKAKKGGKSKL
Experiment: Biochemical firefly luciferase enzyme assay for NPC (AID 624030); also: nearly all actives have a fitted effect of over 70% in size
Conditions: purified P. pyralis luciferase, luminescence, 5 min; series mostly up to 58.6 µM
How it was run: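 Direct inhibition of firefly luciferase enzyme (10 nM final, 50 mM Tris Acetate) assessed by luminescence within 5 minutes. Percent activity scaled between DMSO and PTC124 positive control, with concentration-effect curves classified by fit quality and response.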
Potency is read from the fitted curve at half-maximal effect.

Compound | Potency
CCCCCCCCCCCCCCCCCCCCCC(=O)Nc1ccn([C@@H]2O[C@H](CO)[C@@H](O)[C@@H]2O)c(=O)n1 | inactive
Cc1cccc(C)c1NC(=O)NC1=CCCN1C | inactive
Cc1ccc(C(C)(C)c2ccc(C)cc2)cc1 | inactive
CCOc1ccc(S(=O)(=O)O)c2cccnc12 | inactive
O=C(O)CCC/C=C\C[C@@H]1[C@@H](/C=C/[C@@H](O)COc2cccc(Cl)c2)[C@H](O)C[C@@H]1O | inactive
FC(F)(F)COCC(F)(F)F | inactive
Cc1nc(NS(=O)(=O)c2ccc(N)cc2)nc(C)c1Br | inactive
C=CCCCCCCCCC(=O)OC | inactive
O=C1c2ccccc2CN2C(=O)c3ccccc3CN12 | inactive
O=C(O)c1ccc(OCCn2ccnc2)cc1 | inactive
c1ccc(-n2cnnn2)cc1 | inactive
COC(=O)CCC[N+](C)(C)C | inactive
CC[C@H]1OC(=O)[C@H](C)[C@@H](O[C@H]2C[C@@](C)(OC)[C@@H](O)[C@H](C)O2)C(C)[C@@H](O[C@@H]2O[C@H](C)C[C@H](N(C)C)[C@@H]2O)[C@](C)(OC)C[C@@H](C)C(=O)[C@H](C)[C@@H](O)[C@]1(C)O (some centres not stated) | inactive
CC(C)(C)CC(C)(C)c1cc(Cc2cc(C(C)(C)CC(C)(C)C)cc(-n3nc4ccccc4n3)c2O)c(O)c(-n2nc3ccccc3n2)c1 | inactive
C[Se]CC[C@H](N)C(=O)O | inactive
CCOC(=O)c1c[nH]c2cc(OCC(C)C)c(OCC(C)C)cc2c1=O | inactive
S=C=Nc1ccc(N=C=S)cc1 | inactive
Nc1nc(=O)n([C@@H]2CS[C@H](CO)O2)cc1F | inactive
CCCC(=O)O | inactive

Compound | Potency
Cc1cc(=O)c(C(=O)N[C@@H](C(=O)N[C@@H]2C(=O)N3C(C(=O)O)=C(CSc4nnnn4C)CS[C@H]23)c2ccc(O)cc2)c[nH]1 | inactive
CC(=O)[O][Al][O]C(C)=O | inactive
N=C(N)n1cccn1 | inactive
CC(=O)Nc1ccc(NC(=S)NC(=O)c2ccc(C(C)(C)C)cc2)cc1 | inactive
Cc1cc(C(=O)NCCc2ccc(S(=O)(=O)NC(=O)NN3CCCCCC3)cc2)no1 | inactive
CS(=O)(=O)OCC(O)C(O)COS(C)(=O)=O (configuration not stated) | inactive
CN=C1C=CC(=C(c2ccc(N(C)C)cc2)c2ccc(N(C)C)cc2)C=C1 | 14.4 µM (active)
CC(C)(COP(=O)(O)OP(=O)(O)OC[C@H]1O[C@@H](n2cnc3c(N)ncnc32)[C@H](O)[C@@H]1OP(=O)(O)O)C(O)C(=O)NCCC(=O)NCCS (some centres not stated) | inactive
O=C(Nc1ccc(O)cc1)c1ccccc1O | 14.4 µM (active)
O=P(O)(O)OC[C@H](O)CO | inactive
COc1ccc(/C=N/NC(=O)c2ccncc2)c(C(=O)O)c1OC | inactive
CNC(=O)[C@H](Cc1c[nH]c2ccccc12)NC(=O)[C@@H](CC(=O)NO)CC(C)C | inactive
CCCCCCOC(=O)c1cccnc1 | inactive
CC(C)c1nc(N(C)S(C)(=O)=O)nc(-c2ccc(F)cc2)c1/C=C/C(O)CC(O)CC(=O)O (configuration not stated) | inactive
CCCc1nc(C(C)(C)O)c(C(=O)OCc2oc(=O)oc2C)n1Cc1ccc(-c2ccccc2-c2nn[nH]n2)cc1 | inactive
C[C@H](N)C(=O)N[C@@H](C)P(=O)(O)O | inactive
CCC(O)c1ccccc1 (configuration not stated) | inactive
CCCCC[C@H](O)/C=C/[C@@H]1[C@H]2C/C(=C/CCCC(=O)O)O[C@H]2C[C@H]1O | inactive
